Here are results for four compounds from PubChem BioAssay (EPA / NIEHS).

“And” between values parts separate entries of the source, which are not always exact repeats. Identical values can stand only once. The source holds several records for some structures; these can differ, active in one and inactive in another. The source made the active and inactive calls. How the source made its calls: active means hit-call score of the fitted dose curve at least 0.9, where 1 is the maximum; inactive means score below 0.9.

Read-out in assay [1]: Interleukin-8 (IL8), CXCL8 (gene 3576)
The assay is described as follows: BSK_KF3CT_IL8: BioMAP Diversity Plus: KF3CT Assay for Interleukin-8 (IL8) Biomarker Activity (AID 2284254). The conditions noted are these: primary human keratinocytes with fibroblasts. In outline: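 Chemicals were added to co-cultured human keratinocytes and foreskin fibroblasts, incubated 24 h, then IL-8 was quantified by ELISA. Cytotoxicity was tracked by sulforhodamine B total-protein staining in parallel cultures.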

Read-out in assay [2]: Macrophage Inflammatory Protein-1 Alpha (MIP1a), CCL3 (gene 6348)
The assay is described as follows: BSK_IMphg_MIP1a: BioMAP Diversity Plus: IMphg Assay for Macrophage Inflammatory Protein-1 Alpha (MIP1a) Biomarker Activity (AID 2284255). The conditions noted are these: primary human endothelial cells with macrophages. In outline:
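Co-culture of human venular endothelial cells and macrophages exposed to compounds for 24 h; MIP-1a measured by ELISA relative to DMSO. Cytotoxicity assessed in parallel cultures by sulforhodamine B total-protein staining at 560 nm.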

Read-out in assay [3]: Plasminogen activator inhibitor-1 (PAI1), SERPINE1 (gene 5054)
Nature of the assay: BSK_MyoF_PAI1: BioMAP Diversity Plus: MyoF Assay for Plasminogen activator inhibitor-1 (PAI1) Biomarker Activity (AID 2284256).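 On outcome: PAI-1 read 24 h after compound addition.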 The settings on record: primary human lung fibroblasts. In outline: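 Primary human lung fibroblasts are dosed and incubated 24 h. PAI-1 is then measured by ELISA, while parallel cultures undergo SRB staining for overt cytotoxicity. Increases over DMSO define activity.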

Read-out in the next assay: CD69, CD69 (gene 969)
Nature of the assay: BSK_IMphg_CD69: BioMAP Diversity Plus: IMphg Assay for CD69 Biomarker Activity (AID 2284257). The settings on record: primary human endothelial cells with macrophages. In outline: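 Human venular endothelial cells co-cultured with macrophages; CD69 quantified by ELISA 24 h after compound addition. Activity fitted in the positive direction relative to DMSO baseline; cytotoxicity tracked in parallel cultures via SRB total-protein staining.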

Read-out in assay [4]: Eotaxin 3, CCL26 (gene 10344)
The assay is described as follows: BSK_BF4T_Eotaxin3: BioMAP Diversity Plus: BF4T Assay for Eotaxin 3 Biomarker Activity (AID 2284258). The conditions noted are these: primary human bronchial epithelial cells with fibroblasts. In outline: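 Co-culture of human bronchial epithelial cells and dermal fibroblasts, exposed to chemicals for 24 h versus DMSO. Eotaxin-3 quantified by ELISA; cytotoxicity checked in parallel cultures by sulforhodamine B total-protein staining.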

Read-out in assay [5]: Monocyte Chemoattractant Protein-1 (MCP1), CCL2 (gene 6347)
Nature of the assay: BSK_BF4T_MCP1: BioMAP Diversity Plus: BF4T Assay for Monocyte Chemoattractant Protein-1 (MCP1) Biomarker Activity (AID 2284259). The settings on record: primary human bronchial epithelial cells with fibroblasts. The method, boiled down:
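Co-culture of bronchial epithelial cells and dermal fibroblasts dosed with chemical; MCP-1 measured by ELISA 24 h later. Activity fitted in positive direction versus DMSO; cytotoxicity checked by SRB staining in parallel cultures.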

Read-out in assay [6]: Intercellular Adhesion Molecule 1 (ICAM1), ICAM1 (gene 3383)
Nature of the assay: BSK_BF4T_ICAM1: BioMAP Diversity Plus: BF4T Assay for Intercellular Adhesion Molecule 1 (ICAM1) Biomarker Activity (AID 2284260). The conditions noted are these: primary human bronchial epithelial cells with fibroblasts. In outline:
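Co-culture of human bronchial epithelial cells and dermal fibroblasts exposed 24 h to chemical; cell-surface ICAM-1 quantified by ELISA. Parallel SRB total-protein staining assessed cytotoxicity; activity fitted relative to DMSO.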

Read-out in assay [7]: Interleukin-8 (IL8), CXCL8 (gene 3576)
Nature of the assay: BSK_MyoF_IL8: BioMAP Diversity Plus: MyoF Assay for Interleukin-8 (IL8) Biomarker Activity (AID 2284261). The settings on record: primary human lung fibroblasts. In outline:
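IL-8 levels were measured by ELISA in human lung fibroblasts harvested 24 h after compound addition. Responses were analysed as gain of signal over the DMSO baseline.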

Read-out in a further assay: CD90, THY1 (gene 7070)
The assay is described as follows: BSK_BF4T_CD90: BioMAP Diversity Plus: BF4T Assay for CD90 Biomarker Activity (AID 2284262). The settings on record: primary human bronchial epithelial cells with fibroblasts. In outline:
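Co-culture of human bronchial epithelial cells and dermal fibroblasts, 24 h compound exposure. Cell-surface CD90 measured by ELISA relative to DMSO; parallel SRB total-protein staining for cytotoxicity.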

Read-out in assay [8]: Interleukin-8 (IL8), CXCL8 (gene 3576)
Nature of the assay: BSK_BF4T_IL8: BioMAP Diversity Plus: BF4T Assay for Interleukin-8 (IL8) Biomarker Activity (AID 2284263). The settings on record: primary human bronchial epithelial cells with fibroblasts. The method, boiled down:
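Human bronchial epithelial cells with dermal fibroblasts co-culture; IL-8 measured by ELISA 24 hours after dosing, fitted vs DMSO. Cytotoxicity tracked in parallel cultures by SRB total-protein staining.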

Read-out in assay [9]: Interleukin-1 alpha (IL1a), IL1A (gene 3552)
The assay is described as follows: BSK_BF4T_IL1a: BioMAP Diversity Plus: BF4T Assay for Interleukin-1 alpha (IL1a) Biomarker Activity (AID 2284264). The conditions noted are these: primary human bronchial epithelial cells with fibroblasts. In outline:
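Human bronchial epithelial cells co-cultured with dermal fibroblasts, dosed and read at 24 h. Secreted/surface IL-1α quantified by ELISA; gain-of-signal fitted relative to DMSO baseline. Parallel SRB total-protein staining tracked cytotoxicity.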

Read-out in the next assay: Decorin, DCN (gene 1634)
The assay is described as follows: BSK_MyoF_Decorin: BioMAP Diversity Plus: MyoF Assay for Decorin Biomarker Activity (AID 2284265). The settings on record: primary human lung fibroblasts. The method, boiled down: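 Compound is added to lung fibroblast cultures; cells incubate 24 h; decorin is then measured by ELISA; the response is analysed upward against DMSO controls.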

Read-out in the next assay: KRT18 (gene 3875)
The assay is described as follows: BSK_BF4T_Keratin818: BioMAP Diversity Plus: BF4T Assay for Keratin 818 Biomarker Activity (AID 2284266). The conditions noted are these: primary human bronchial epithelial cells with fibroblasts. The method, boiled down:
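Co-culture of human bronchial epithelial cells and dermal fibroblasts, chemical exposure 24 h. Keratin 8/18 measured by ELISA; positive-direction fit vs DMSO. SRB total protein run in parallel cultures for cytotoxicity.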

Read-out in assay [10]: Matrix Metallopeptidase 1 (MMP1), MMP1 (gene 4312)
The assay is described as follows: BSK_MyoF_MMP1: BioMAP Diversity Plus: MyoF Assay for Matrix Metallopeptidase 1 (MMP1) Biomarker Activity (AID 2284268). The conditions noted are these: primary human lung fibroblasts. In outline: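 Lung fibroblast cultures were dosed with test chemicals and, after 24 h, MMP1 levels were measured by ELISA; responses were referenced to DMSO and analysed for increases.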

Read-out in assay [11]: TIMP metallopeptidase inhibitor 1 (TIMP1), TIMP1 (gene 7076)
The assay is described as follows: BSK_MyoF_TIMP1: BioMAP Diversity Plus: MyoF Assay for TIMP metallopeptidase inhibitor 1 (TIMP1) Biomarker Activity (AID 2284269). The conditions noted are these: primary human lung fibroblasts. In outline:
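ELISA read-out of TIMP-1 from primary human lung fibroblast cultures 24 h after compound dosing; gain of signal relative to DMSO vehicle baseline defines activity.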

Read-out in assay [12]: Matrix Metallopeptidase 1 (MMP1), MMP1 (gene 4312)
Nature of the assay: BSK_BF4T_MMP1: BioMAP Diversity Plus: BF4T Assay for Matrix Metallopeptidase 1 (MMP1) Biomarker Activity (AID 2284270). The settings on record: primary human bronchial epithelial cells with fibroblasts. In outline: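 Co-culture of human bronchial epithelial cells and dermal fibroblasts; MMP-1 levels measured by ELISA 24 hours after chemical dosing, relative to DMSO. Cytotoxicity checked in parallel cultures by SRB total-protein staining.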

Read-out in assay [13]: Matrix Metallopeptidase 3 (MMP3), MMP3 (gene 4314)
Nature of the assay: BSK_BF4T_MMP3: BioMAP Diversity Plus: BF4T Assay for Matrix Metallopeptidase 3 (MMP3) Biomarker Activity (AID 2284271). The settings on record: primary human bronchial epithelial cells with fibroblasts. In outline:
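Co-culture of human bronchial epithelial cells and dermal fibroblasts dosed 24 h; MMP-3 measured by ELISA, positive-direction fit versus DMSO. Cytotoxicity tracked by SRB total-protein staining (560 nm) in parallel cultures.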

Read-out in assay [14]: Tissue plasminogen activator (tPA), PLAT (gene 5327)
Nature of the assay: BSK_BF4T_tPA: BioMAP Diversity Plus: BF4T Assay for Tissue plasminogen activator (tPA) Biomarker Activity (AID 2284272). The settings on record: primary human bronchial epithelial cells with fibroblasts. The method, boiled down:
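tPA level quantified by ELISA at 24 h post-treatment in bronchial epithelial/dermal fibroblast co-cultures, gain of signal scored against DMSO baseline. Parallel cultures stained with 0.1% SRB (560 nm) to flag overt cytotoxicity.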

Assay [15] can be described thus: BSK_BF4T_SRB: Viability Assessment in the BioMAP Diversity Plus: BF4T Assay (AID 2284274). The conditions noted are these: primary human bronchial epithelial cells with fibroblasts. In outline: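 Co-culture of human bronchial epithelial cells and dermal fibroblasts (BioMAP BF4T) exposed 24 h. Total protein by sulforhodamine B staining (0.1% SRB after 10% TCA fixation, 560 nm) in parallel cultures; fitted vs DMSO.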

Read-out in assay [16]: urokinase Plasminogen Activator (uPA), PLAU (gene 5328)
Nature of the assay: BSK_BF4T_uPA: BioMAP Diversity Plus: BF4T Assay for urokinase Plasminogen Activator (uPA) Biomarker Activity (AID 2284275). The conditions noted are these: primary human bronchial epithelial cells with fibroblasts. The method, boiled down: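 Co-culture of human bronchial epithelial cells and dermal fibroblasts; uPA quantified by ELISA 24 hours after dosing, fitted relative to DMSO. Parallel SRB total-protein staining assessed overt cytotoxicity.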

As a reminder, the AC50 is the concentration giving half of the maximal activity seen. Regarding `O=C(O)C(F)(F)OC(F)(F)C(F)(F)OC(F)(F)C(F)(F)OC(F)(F)C(F)(F)C(F)(F)C(F)(F)F`, the outcome in assay [1] was “inactive”; in [5], “inactive”; with CD90, THY1 (gene 7070), “inactive”; in [8] it was “inactive”; with Decorin, DCN (gene 1634) it was “inactive”; in assay [10], “inactive”. In addition, the result in assay [12], in assay [15] and in assay [16] was inactive. For the same compound, the AC50 was 36.5 µM (active) and 38.3 µM (active) in assay [2]; 14.6 µM (active) and 13.3 µM (active) in assay [3]; 40.2 µM (active) and 24.2 µM (active) with CD69, CD69 (gene 969); 7.32 µM (active) and 7.02 µM (active) in assay [4]; 7.5 µM (active) in assay [5]; 8.19 µM (active) and 7.58 µM (active) in assay [6]. Besides, the AC50 in [7] is 46.8 µM (active) and 44.5 µM (active); in the assay with CD90, THY1 (gene 7070) it was 14.6 µM (active); in [8], 53.7 µM (active); in [9], 11 µM (active) and 13.4 µM (active); in the assay with Decorin, DCN (gene 1634), 17.3 µM (active); in the assay with KRT18 (gene 3875), 14.6 µM (active) and 7.97 µM (active). In addition, the half-maximal activity concentration (AC50) is 8.18 µM (active) and 8.09 µM (active) in assay [11]; 14.4 µM (active) and 8.19 µM (active) in [13]; 8.23 µM (active) and 8.02 µM (active) in assay [14]; 14.6 µM (active) in [16].

With `O=C(CC(=O)C(F)(F)C(F)(F)C(F)(F)F)c1cccs1`, the outcome in assay [1] was “inactive”; in [3], “inactive”; in assay [7], “inactive”; with CD90, THY1 (gene 7070) it was “inactive”; with Decorin, DCN (gene 1634), “inactive”; in [10], “inactive”. In addition, in assay [11], the outcome was inactive. The half-maximal activity concentration (AC50) in [2] was 52.5 µM (active) and 24.1 µM (active); with CD69, CD69 (gene 969) it was 30 µM (active); in assay [4] it was 12.8 µM (active) and 13 µM (active); in assay [5] it was 22.9 µM (active) and 10.9 µM (active); in assay [6], 20 µM (active) and 18.8 µM (active); with CD90, THY1 (gene 7070), 9.69 µM (active). The AC50 is 52.8 µM (active) and 55.1 µM (active) in assay [8]; 43 µM (active) and 45 µM (active) in assay [9]; 23.1 µM (active) and 28 µM (active) with KRT18 (gene 3875); 19.3 µM (active) and 17 µM (active) in assay [12]; 37.6 µM (active) and 25.2 µM (active) in assay [13]; 30 µM (active) in assay [14]. For the same compound, the half-maximal activity concentration (AC50) was 23.9 µM (active) and 26.7 µM (active) in [15]; 46.4 µM (active) and 35.8 µM (active) in assay [16].

Consider `COC1=CC(=O)C[C@@H](C)[C@]12Oc1c(Cl)c(OC)cc(OC)c1C2=O`, for which the outcome was “inactive” in [3]; “inactive” in [7]; “inactive” with Decorin, DCN (gene 1634); “inactive” in assay [11]. The half-maximal activity concentration (AC50) in assay [10] was 20 µM (active).

Regarding `CCCCCc1ccc(O)cc1`, the results for the AC50 in assay [3], in assay [10] and in assay [11] were 32.2 µM (active), 36.6 µM (active) and 20 µM (active), respectively. For the same compound, the outcome in assay [7] is “inactive”; in the assay with Decorin, DCN (gene 1634) it was “inactive”.
